IEC-6 tox = IEC-6 cytotoxicity, counter-screen for KLF5 inhibitors. luminescence viability. inhibition, % at 5 µM. 0.78% of 290,000 active. AID 1825; in the data active = inhibition above about 22%;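 note: 0% = plate median of test compound wells and 100% = cytotoxic reference compound wells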
BaF3 parental = parental Ba/F3 viability inhibition as JAK2V617F counter-screen. 1.1% of 220,000 active. inhibition, % at 5.6 µM. CellTiter-Glo ATP luminescence. AID 1486;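 active = inhibition above a per-campaign cutoff, the mean inhibition of all tested compounds plus 3 SD, cut at about 27% in these data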;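 note: 0% = DMSO wells and 100% = JAK Inhibitor I control wells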
APP transl inh = APP translation inhibition; SH-SY5Y APP 5'UTR-luciferase reporter, luminescence; inhibition, % at 2 µM; AID 1285; 0.82% of 190,000 active;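 active = inhibition above a set limit, derived from the sample mean plus 3 SD, cut at about 45% in these data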
KLF5 inhibitor = kruppel-like factor 5 inhibition; inhibition, % at 5 µM; AID 1700; DLD-1 KLF5 promoter-luciferase reporter, luminescence; 0.23% of 290,000 active;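 active = inhibition above a per-plate limit of that plate's mean compound inhibition plus 3 SD, cut at about 60% in these data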;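 note: 0% = DMSO wells and 100% = LY294002 at 200 µM; higher means less KLF5 promoter-driven luciferase light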
Ba/F3 V617F tox = lowers viability of Ba/F3 cells expressing EpoR and JAK2V617F; 1.1% of 220,000 active; inhibition, % at 5.6 µM; ATP luminescence;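 active = inhibition above the campaign mean plus 3 SD over all tested compounds, cut at about 24% in these data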;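 note: cytokine-independent growth of Ba/F3 cells driven by EpoR plus mutant JAK2; 0% = DMSO-treated cells and 100% = JAK inhibitor I control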
BaF3 parental 2 = parental Ba/F3 viability inhibition for JAK2V617F counter-screen | shares compounds with Ba/F3 V617F tox | AID 1520 | CellTiter-Glo luminescence; cells kept alive by added IL-3 | 31% of 580 active | inhibition, % at 5.6 µM;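 active = cell growth inhibition above the hit limit set in the earlier mutant JAK2 cell screen, cut at about 27% in these data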;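 note: plate controls were DMSO-treated cells for no effect and JAK Inhibitor I control wells for full effect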
JAK2V617F confrm = Ba/F3 EpoR-JAK2V617F viability loss, confirmation. shares compounds with Ba/F3 V617F tox. CellTiter-Glo luminescence. inhibition, % at 5.6 µM. 66% of 580 active. AID 1521;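 active = mean inhibition above the hit cutoff derived in the earlier primary screen, cut at about 25% in these data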;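 note: 0% = DMSO-treated cells and 100% = JAK inhibitor I control wells; higher means lower luminescence from reduced cell ATP and viability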
Starred values were filed as active, the others as inactive; nt = not tested or not shown. Most compounds without a hit are left out; they make up all but 1.8% or so of the library.

SMILES	IEC-6 tox	BaF3 parental	APP transl inh	KLF5 inhibitor	Ba/F3 V617F tox	BaF3 parental 2	JAK2V617F confrm
Cc1c(NC(=O)COC(=O)c2cc(-c3ccc(-c4ccccc4)cc3)nc3ccccc23)c(=O)n(-c2ccccc2)n1C	2	21	-100	-59	30*	59*	72*
COc1ccc(C2Nc3ccccc3C(=O)N2C2CCCCC2)cc1 (stereo unspecified)	-7	7	-23	-38	0	nt	nt
COC(=O)CCC(=O)NC(=S)Nc1ccc(S(=O)(=O)Nc2cc(OC)nc(OC)n2)cc1	0	5	-8	-10	0	nt	nt
COc1cccc(NC(=O)Nc2nc(SC)ns2)c1	-2	nt	nt	-159	nt	nt	nt
O=C(Nc1ccc(Cl)cc1)/C(=C/c1cccc(O)c1)c1nc2ccccc2s1	4	-2	30	13	68*	20	98*
COc1cc(C(=O)OCC(C)=O)ccc1OCc1c(C)noc1C	14	24	14	28	39*	15	26*
COc1ccc(C/C(C)=N/NC(=O)c2ccc(Cl)cc2)cc1	3	3	-1	-2	-1	nt	nt
Cn1c(SCn2nnc3ccccc3c2=O)nc2ccccc2c1=O	-5	-2	2	-14	-4	nt	nt
CC(C)CCNC(=O)C(c1ccco1)N(CCCO)C(=O)Cn1nnc(-c2ccc(F)cc2)n1 (stereo unspecified)	-6	-2	-10	-1	49*	-8	-3
O=C1C=CCC(/C=C/c2ccccc2)O1 (stereo unspecified)	2	0	31	-24	46*	24	97*
COc1ccccc1N1CCN(CCOc2c(OC)cccc2OC)CC1	6	5	12	-1	26*	-3	22
O=C(O)c1ccc(Nc2cc(Cl)c3nonc3c2[N+](=O)[O-])cc1	2	0	-2	-15	-6	nt	nt
COc1ccccc1NCCC(=O)O	-12	-3	nt	-42	0	nt	nt
CCCCN(CC)Cc1ccc(CNC(=O)Nc2ccc(F)cc2)o1	9	15	12	2	48*	8	39*
Cc1cc(N)n2ncc(-c3ccc(F)cc3)c2n1	10	1	-84	-115	-5	nt	nt
O=C(NCC1CCCO1)c1cccc(N2C(=O)C3C4C=CC(C4)C3C2=O)c1 (stereo unspecified)	-6	1	-4	-12	96*	-6	-5
Cc1ccc(-n2c(SCC(=O)N3CCCc4ccccc43)nnc2-c2cccnc2)c(C)c1	4	6	25	8	1	nt	nt
O=C(Nc1ccc(NC(=S)NC(=O)C(c2ccccc2)c2ccccc2)cc1)c1ccccc1	5	8	1	-9	28*	29*	64*
CCCCN1CN(Cc2ccccc2)CNC1=S	-3	5	2	3	41*	1	10
Fc1cccc(Cl)c1Cn1nnc(-c2ccc(N3CCOCC3)cc2)n1	2	0	-7	3	-3	nt	nt
CC(O)CNC(=O)Cc1cc(=O)[nH]c(=O)[nH]1 (stereo unspecified)	-2	-2	nt	-26	1	nt	nt
COc1cccc(/C=N/Nc2nc3ccccc3[nH]2)c1O	5	21	nt	36	77*	59*	89*
CCOc1ccc(NCCC#N)cc1	-4	4	-17	-18	44*	-4	-9
COc1cc(OC)cc(C(=O)N[C@H](C(=O)OCC(=O)N2CCc3ccccc32)C(C)C)c1	4	2	-15	6	-3	nt	nt
COc1ccc(-n2nnnc2SCC(=O)c2ccc(O)c(O)c2)cc1	9	6	-2	-34	52*	-1	79*
SMILES	IEC-6 tox	BaF3 parental	APP transl inh	KLF5 inhibitor	Ba/F3 V617F tox	BaF3 parental 2	JAK2V617F confrm
CN(C)c1cccc(C(=O)Nc2cccc(S(=O)(=O)NC3=NCCC3)c2)c1	-2	nt	nt	-92	nt	nt	nt
CC(C)CN1CCC(=O)N([C@H](COc2ccccc2)c2ccccc2)CC1	2	nt	nt	-14	nt	nt	nt
Cc1nc2c(-c3ccc(F)cc3)c(C)nn2c(C)c1CCC(=O)Nc1ccccc1F	0	-1	nt	-36	79*	-4	2
CC1CCN(C(=O)CCc2ccc(S(=O)(=O)NC(C)C)cc2)CC1	-4	5	-6	-39	0	nt	nt
CN1CCN(Cc2cn[nH]c2-c2ccc(F)cc2F)[C@@H](c2ccccc2)C1	-3	11	-14	-33	4	nt	nt
C/C(=N\NC(=O)c1ccccn1)c1ccc(Cl)cc1	3	2	nt	-126	-3	nt	nt
O=C(NC1C=CS(=O)(=O)C1)c1sc2ccccc2c1Cl (stereo unspecified)	0	4	-11	-19	27*	-4	59*
CC1CCN(C(=O)CCNS(=O)(=O)c2ccc(Cl)cc2)CC1	-4	nt	nt	16	nt	nt	nt
COc1ccc(OCCN2CCN(C(=O)c3ccc(OC)c(OC)c3)CC2)cc1	-1	nt	nt	-16	nt	nt	nt
Cc1cc(C)c2nc(SCC(=O)N3CC(=O)Nc4ccccc43)c(C#N)cc2c1	0	4	96*	-2	67*	97*	99*
COc1ccccc1N=c1oc2cc(O)ccc2cc1C(=O)NCC1CCCO1 (stereo unspecified)	4	13	-6	-52	7	nt	nt
Cc1ccc(SC(=O)c2c(C)noc2-c2cc(C)on2)cc1	-2	-3	nt	-10	-1	nt	nt
Cc1ccc(CSc2nnc(-c3ccc4c(c3)OCO4)o2)cc1	-1	2	-11	2	-2	nt	nt
O=C(Cc1cnc2ncnn2c1)N1CCc2c([nH]c3ccccc23)C1c1ccccc1F (stereo unspecified)	7	5	-31	-15	2	nt	nt
Nc1nnc(Sc2ccc(Cl)cc2[N+](=O)[O-])s1	1	1	15	-7	65*	-5	-11
CCCN(CCC)S(=O)(=O)c1ccc(C(=O)OCCN2C(=O)c3cccc4c(N5CCOCC5)ccc(c34)C2=O)cc1	-1	0	2	-1	-2	nt	nt
O=C(O)/C=C\C(=O)Nc1ccccc1C#Cc1ccc(Br)cc1	9	23	-158	-134	36*	1	15
O=C(c1ccco1)N(Cc1cc2ccccc2[nH]c1=O)CC1CCCO1 (stereo unspecified)	10	1	10	-29	69*	-2	-4
O=C(O[C@@H]1OC2COC(=O)c3cc(O)c(O)c(O)c3-c3c(cc(O)c(O)c3O)C(=O)O[C@@H]([C@H]1O)[C@@H]2O)c1cc(O)c(O)c(O)c1	7	9	12	-20	48*	-3	-7
Cc1cccc(NC2=C/C(=N/S(=O)(=O)c3cccs3)c3ccccc3C2=O)c1	-3	3	-25	-10	3	nt	nt

Source: PubChem BioAssay
